According to the supplement of paper PMC9694430:
Counter-ions that a name gives are not always drawn.

Experiments:
Assay in all cases: thermal shift delta Tm vs DMSO control; higher = stronger stabilization (binding)
Conditions in all cases: 12.5 µM; protein concentration 2 µM
LOC_OS02G45750-cb003 = system: LOC_OS02G45750-cb003
Method in brief: (§1)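 Purified, E. coli-expressed rice kinase domain constructs were tested by differential scanning fluorimetry in 96-well plates: 19.5 μl of 2 μM kinase in 100 mM potassium phosphate pH 7.5, 150 mM NaCl, 10% glycerol, 5 × SYPRO Orange, plus compound in DMSO. Fluorescence was read from 25°C to 95°C at 0.05°C/s. Melting temperatures came from Boltzmann fits, and the shift is the triplicate mean relative to protein with DMSO alone.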

LOC_OS02G54510-cb004 = system: LOC_OS02G54510-cb004
Method in brief: as §1

LOC_OS03G04050-cb001 = system: LOC_OS03G04050-cb001
Method in brief: as §1

LOC_OS03G12390-cb001 = system: LOC_OS03G12390-cb001
Method in brief: as §1

LOC_OS03G27990-cb004 = system: LOC_OS03G27990-cb004
Method in brief: as §1

LOC_OS03G50450-cb001 = system: LOC_OS03G50450-cb001
Method in brief: as §1

LOC_OS03G50810-cb003 = system: LOC_OS03G50810-cb003
Method in brief: as §1

LOC_OS04G35114-cb001 = system: LOC_OS04G35114-cb001
Method in brief: as §1

LOC_OS04G38480-cb003 = system: T1, LOC_OS04G38480-cb003
T1 sequence (whole entry): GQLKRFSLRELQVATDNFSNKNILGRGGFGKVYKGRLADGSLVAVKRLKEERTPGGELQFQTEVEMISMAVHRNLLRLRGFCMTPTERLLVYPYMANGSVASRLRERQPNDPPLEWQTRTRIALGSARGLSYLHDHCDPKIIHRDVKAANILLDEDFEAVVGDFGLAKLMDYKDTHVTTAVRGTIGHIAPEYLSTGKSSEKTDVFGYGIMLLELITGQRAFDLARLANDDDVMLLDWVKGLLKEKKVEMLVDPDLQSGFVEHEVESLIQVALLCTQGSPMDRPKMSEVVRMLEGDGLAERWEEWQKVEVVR
Method in brief: as §1

LOC_OS04G41100-cb001 = system: T2, LOC_OS04G41100-cb001
T2 sequence (whole entry): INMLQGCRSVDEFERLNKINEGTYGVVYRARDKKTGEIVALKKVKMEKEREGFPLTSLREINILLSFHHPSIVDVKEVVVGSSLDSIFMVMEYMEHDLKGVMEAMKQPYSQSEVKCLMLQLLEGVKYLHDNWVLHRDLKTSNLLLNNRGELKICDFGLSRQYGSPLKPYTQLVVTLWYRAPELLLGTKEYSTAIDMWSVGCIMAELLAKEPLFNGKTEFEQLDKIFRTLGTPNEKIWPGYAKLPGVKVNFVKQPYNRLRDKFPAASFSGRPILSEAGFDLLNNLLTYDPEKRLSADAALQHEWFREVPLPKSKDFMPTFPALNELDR
Method in brief: as §1

Row | Structure (SMILES) | thermal shift delta Tm (LOC_OS02G45750-cb003) | thermal shift delta Tm (LOC_OS02G54510-cb004) | thermal shift delta Tm (LOC_OS03G04050-cb001) | thermal shift delta Tm (LOC_OS03G12390-cb001) | thermal shift delta Tm (LOC_OS03G27990-cb004) | thermal shift delta Tm (LOC_OS03G50450-cb001) | thermal shift delta Tm (LOC_OS03G50810-cb003) | thermal shift delta Tm (LOC_OS04G35114-cb001) | thermal shift delta Tm (LOC_OS04G38480-cb003) | thermal shift delta Tm (LOC_OS04G41100-cb001)
1 | Cc1nc(Nc2ncc(C(=O)Nc3c(C)cccc3Cl)s2)cc(N2CCN(CCO)CC2)n1 [Dasatinib] | 10.7 °C | 14 °C | 0.29 °C | 0.81 °C | 1.34 °C | 0.06 °C | 3.61 °C | 5.79 °C | 1.57 °C | 0.77 °C
2 | N#Cc1c(Oc2ccc(F)c(NC(=O)Cc3cccc(C(F)(F)F)c3)c2)ccc2nc(NC(=O)C3CC3)sc12 | 1.08 °C | 0.54 °C | 0.5 °C | 0.15 °C | 0.31 °C | 0.4 °C | 0.5 °C | 0.45 °C | 1.92 °C | 0.42 °C
3 | C=CC(=O)Nc1cccc(C)c1Nc1ncc2cc(-c3c(Cl)c(OC)cc(OC)c3Cl)ccc2n1 | 1.09 °C | 0.44 °C | 0.49 °C | -0.06 °C | 0.28 °C | 0.23 °C | 0.27 °C | 0.49 °C | 2.08 °C | 0.27 °C
4 | CCN(CC)CCCC(C)Nc1nc(C)cc(Nc2ccc3nc(C)cc(N)c3c2)n1 (stereo not given) | 1.05 °C | 0.18 °C | 0.55 °C | -0.21 °C | 0.33 °C | 0.59 °C | 0.25 °C | 0.62 °C | 0.87 °C | 0.23 °C
5 | O=S(=O)(NCCNC/C=C/c1ccc(Br)cc1)c1cccc2cnccc12 | 0.56 °C | 0.32 °C | 0.25 °C | 0.22 °C | 0.02 °C | 0.46 °C | 0.01 °C | 0.54 °C | 0.79 °C | 0.63 °C
6 | CC(C)(CCCCCC(O)CCCCCC(C)(C)C(=O)O)C(=O)O | 0.72 °C | 0.34 °C | 0.51 °C | -0.22 °C | 0.25 °C | 0.67 °C | 0.41 °C | 0.9 °C | 2.27 °C | 0.2 °C
7 | COc1ccc(Cl)c(Nc2nc3ccccc3nc2NS(=O)(=O)c2cccc(NC(=O)C(C)(C)N)c2)c1 [Pilaralisib (XL147)] | 1.06 °C | -0.18 °C | 0.85 °C | 2.37 °C | 1.12 °C | 1.09 °C | 1.54 °C | 2.89 °C | 2.92 °C | 1.52 °C
8 | COc1cc(OC)cc(N(CCNC(C)C)c2ccc3ncc(-c4cnn(C)c4)nc3c2)c1 | 1.81 °C | 2.46 °C | 0.37 °C | 0.27 °C | 0.3 °C | 0.28 °C | 0.45 °C | 0.74 °C | 2.14 °C | 0.41 °C
9 | Cc1ncc(CO)c(CO)c1O [Pyridoxine] | 0.81 °C | -0.02 °C | 0.53 °C | -0.09 °C | 0.25 °C | 0.62 °C | 0.03 °C | -0.36 °C | 0.12 °C | 0.24 °C
10 | Cc1cc(Nc2nc(N[C@@H](C)c3ncc(F)cn3)ncc2Cl)[nH]n1 | 3.59 °C | 2.58 °C | 0.1 °C | 5.26 °C | 0.82 °C | 2.31 °C | 3.08 °C | 1.86 °C | 2.03 °C | 0.47 °C
11 | O=C1NC(=O)/C(=C/c2ccc3nccc(-c4ccncc4)c3c2)S1 | 1.29 °C | 0.51 °C | 0.38 °C | 2.47 °C | 0.28 °C | 0.79 °C | 0.4 °C | 7.2 °C | 1.96 °C | 0.48 °C
12 | CN1CC[C@H](c2c(O)cc(O)c3c(=O)cc(-c4ccccc4Cl)oc23)[C@H](O)C1 [Flavopiridol HCl] | 1.65 °C | 0.99 °C | 0.18 °C | 2.02 °C | 1.25 °C | 0.4 °C | 0.81 °C | 1.99 °C | 1.82 °C | 0.56 °C
13 | CC(C)n1nc(-c2ccc3oc(N)nc3c2)c2c(N)ncnc21 | 6.62 °C | 0.93 °C | 0.38 °C | 0.67 °C | 1.24 °C | 0.47 °C | 0.61 °C | 5.42 °C | 0.87 °C | 0.38 °C
14 | COc1cc2ncnc(Nc3ccc(F)c(Cl)c3)c2cc1OCCCN1CCOCC1 [Gefitinib (ZD1839)] | 1.36 °C | 0.04 °C | 0.31 °C | 1.33 °C | 0.64 °C | 0.05 °C | 1.04 °C | 4.83 °C | 1.76 °C | 0.77 °C
15 | COc1cc(Nc2ncc3c(n2)-c2ccc(Cl)cc2C(c2c(F)cccc2OC)=NC3)ccc1C(=O)O [Alisertib (MLN8237)] | 2.28 °C | 4.54 °C | 0.09 °C | 0.11 °C | -0.26 °C | -0.33 °C | 1.53 °C | 2.39 °C | 0.2 °C | 0.09 °C
16 | N#CCNC(=O)c1ccc(-c2ccnc(Nc3ccc(N4CCOCC4)cc3)n2)cc1 [Momelotinib (CYT387)] | 7.23 °C | 1.25 °C | 0.41 °C | 2.09 °C | 0.29 °C | 1.99 °C | 2.03 °C | 3.88 °C | 3.2 °C | 2.25 °C
17 | O=C(NC[C@H](O)CO)c1ccncc1Nc1ccc(I)cc1F | 0.45 °C | 0.09 °C | 0.21 °C | -0.04 °C | 0.19 °C | 0.42 °C | 0.09 °C | 0.79 °C | 0 °C | 0.62 °C
18 | CN1CCN(CCOc2cc(OC3CCOCC3)c3c(Nc4c(Cl)ccc5c4OCO5)ncnc3c2)CC1 [Saracatinib (AZD0530)] | 2.36 °C | 0.77 °C | 0.38 °C | 2.47 °C | 1.15 °C | 0.13 °C | 3.05 °C | 7.08 °C | 3.11 °C | 0.53 °C
19 | COC1(c2sc3c(N4CCOCC4)nc(-c4cnc(N)nc4)nc3c2C)COC1 | 1.67 °C | 3.13 °C | -0.01 °C | 0.74 °C | 0.96 °C | 4.14 °C | 0.91 °C | 2.13 °C | 1.11 °C | 0.5 °C
20 | COc1cc2ncnc(Oc3ccc(CC(=O)Nc4cnn(C(C)C)c4)cc3)c2cc1OC | 0.54 °C | 0.74 °C | 0.53 °C | 0.37 °C | 0.19 °C | 0.01 °C | 0.5 °C | 2.1 °C | 1.49 °C | 0.32 °C
